Results published in PubChem BioAssay (NCI).
Compounds without any hit were thinned out: in the full panel of roughly 79,000, 15% have a hit. Values without a mark were called inactive. Activity calls are given as the source filed them. Rule as the data show it: active = growth inhibition above about 70%; inactive = the rest.

How the values were obtained:
[1] = NCI Yeast Anticancer Drug Screen. Data for the rad50 strain (AID 155);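 also: 0% = growth of vehicle-only cultures of the same strain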; conditions: S. cerevisiae rad50 strain growth inhibition; at 50.0 µM; hits give high values
Method in brief: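 Cells are treated with compound, grown, and their growth is then scored against vehicle-only cultures of the same repair-deficient yeast strain.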

[2] = NCI Yeast Anticancer Drug Screen. Data for the mec2-1 strain (AID 157); conditions: S. cerevisiae mec2-1 strain, at 50.0 µM, hits give high values
Method in brief: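 mec2-1 yeast strain, carrying an alteration in DNA damage repair or cell cycle control, was exposed to compounds; growth inhibition was measured relative to vehicle-treated controls.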

[3] = NCI Yeast Anticancer Drug Screen. Data for the sgs1 mgt1 strain (AID 161);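 also: 0% = growth of cultures given vehicle only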; conditions: S. cerevisiae sgs1 mgt1 strain, at 50.0 µM, hits give high values
Method in brief: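 This yeast growth screen uses a strain with defined DNA-repair lesions; compound-treated growth is compared with vehicle-treated growth.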

[4] = NCI Yeast Anticancer Drug Screen. Data for the cln2 rad14 strain (AID 165);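 also: 0% = growth equal to vehicle treated cultures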; conditions: S. cerevisiae cln2 rad14 strain, at 50.0 µM, hits give high values
Method in brief: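 Yeast carrying cln2 and rad14 alterations (cell cycle control and DNA damage repair) were exposed to compounds. Growth inhibition was measured against vehicle-treated controls.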

[5] = NCI Yeast Anticancer Drug Screen. Data for the bub3 strain (AID 167); conditions: S. cerevisiae bub3 mutant strain, at 50.0 µM, hits give high values
Method in brief: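 Part of a panel of yeast mutants defective in DNA damage repair or cell cycle regulation. Each strain is grown with compound, and inhibition is calculated relative to solvent-treated cultures.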

[6] = NCI Yeast Anticancer Drug Screen. Data for the mlh1 rad18 strain (AID 175); conditions: S. cerevisiae mlh1 rad18 strain growth inhibition; at 50.0 µM; hits give high values
Method in brief: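 Growth inhibition of the yeast strain was measured after compound exposure and expressed relative to vehicle-treated controls. The strain carries defined defects in DNA damage repair.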

Structure (SMILES): CCC(CC(C)C)C(=O)OCCBr (stereo not drawn)
- growth inhibition [1]: 17.9%
- growth inhibition [2]: 15.2%
- growth inhibition [3]: 20.6%
- growth inhibition [4]: -12.8%
- growth inhibition [5]: 45.5%
- growth inhibition [6]: 14.4%

Structure (SMILES): C/C(=C\N1CCCCC1)C(=O)c1ccc(F)cc1
- growth inhibition [1]: 9.3%
- growth inhibition [2]: 13.2%
- growth inhibition [3]: -4.65%
- growth inhibition [4]: 6.25%
- growth inhibition [5]: -16.4%
- growth inhibition [6]: 24.7%

Structure (SMILES): CCOC(=O)C(C#N)C(=O)c1ccccc1-c1ccccc1[N+](=O)[O-] (stereo not drawn)
- growth inhibition [1]: 7.9%
- growth inhibition [2]: 1.1%
- growth inhibition [3]: 3.35%
- growth inhibition [4]: -9.4%
- growth inhibition [5]: -13.2%
- growth inhibition [6]: 5%

Structure (SMILES): CC(CC#N)=C(c1ccccc1)c1ccccc1
- growth inhibition [1]: 17.4%
- growth inhibition [2]: 18.9%
- growth inhibition [3]: 14%
- growth inhibition [4]: 16%
- growth inhibition [5]: -12.8%
- growth inhibition [6]: -5.05%

Structure (SMILES): NC1=CN(Cc2ccccc2)C2=N/C(=C\c3ccccc3)C(=O)N12
- growth inhibition [1]: -13.3%
- growth inhibition [2]: -5.8%
- growth inhibition [3]: 8.5%
- growth inhibition [4]: -16%
- growth inhibition [5]: 14.2%
- growth inhibition [6]: -33.7%

Structure (SMILES): O=S(=O)(Oc1cccc2ccccc12)c1ccc(Br)cc1
- growth inhibition [1]: 3.15%
- growth inhibition [2]: -13.4%
- growth inhibition [3]: 10.2%
- growth inhibition [4]: -9.75%
- growth inhibition [5]: 30.7%
- growth inhibition [6]: -10.3%

Structure (SMILES): CSc1nc2nc[nH]c(=O)c2[nH]1
- growth inhibition [1]: -3.55%
- growth inhibition [2]: -11.6%
- growth inhibition [3]: -5.75%
- growth inhibition [4]: -14.1%
- growth inhibition [5]: -5.35%
- growth inhibition [6]: -2.5%

Structure (SMILES): Cc1ccc(-n2cnc(C(=N)C#N)c2N)cc1
- growth inhibition [1]: -15.6%
- growth inhibition [2]: -31.7%
- growth inhibition [3]: -10%
- growth inhibition [4]: -12.1%
- growth inhibition [5]: 9.55%
- growth inhibition [6]: -13.1%

Structure (SMILES): OCc1ccccc1C1CSCSC1
- growth inhibition [1]: -7.2%
- growth inhibition [2]: -29.1%
- growth inhibition [3]: -37.5%
- growth inhibition [4]: -30.9%
- growth inhibition [5]: -21.4%
- growth inhibition [6]: -12.2%

Structure (SMILES): O=[N+]([O-])c1cccc(-c2cc(-c3cccs3)cc(-c3ccccc3)n2)c1
- growth inhibition [1]: 6.7%
- growth inhibition [2]: 3.95%
- growth inhibition [3]: -1.95%
- growth inhibition [4]: -1.4%
- growth inhibition [5]: 2.85%
- growth inhibition [6]: 4.95%

Structure (SMILES): O=c1[nH]c2cc(Cl)ccc2nc1/C=C(\O)c1ccc([N+](=O)[O-])cc1
- growth inhibition [1]: 25.6%
- growth inhibition [2]: 21.8%
- growth inhibition [3]: 37.4%
- growth inhibition [4]: 7.85%
- growth inhibition [5]: 6.55%
- growth inhibition [6]: 54%

Structure (SMILES): COC1N(c2ccccc2)CCN1c1ccccc1
- growth inhibition [1]: 3.05%
- growth inhibition [2]: 6.1%
- growth inhibition [3]: -23.2%
- growth inhibition [4]: 4.75%
- growth inhibition [5]: 5.55%
- growth inhibition [6]: 8.3%

Structure (SMILES): O=C1CN(/N=C/c2ccc(-c3cccc(C(F)(F)F)c3)o2)C(=O)N1
- growth inhibition [1]: 36.4%
- growth inhibition [2]: 18.4%
- growth inhibition [3]: 19.8%
- growth inhibition [4]: -19.3%
- growth inhibition [5]: 16.2%
- growth inhibition [6]: 21.1%

Structure (SMILES): O=C1C=CC(c2ccccc2)(c2ccccc2)O1
- growth inhibition [1]: -32.7%
- growth inhibition [2]: -10.8%
- growth inhibition [3]: -15.3%
- growth inhibition [4]: -22.4%
- growth inhibition [5]: -8.35%
- growth inhibition [6]: -7.1%

Structure (SMILES): O=C(Nc1ccc(O)cc1)c1ccccc1O
- growth inhibition [1]: 31.6%
- growth inhibition [2]: -20.4%
- growth inhibition [3]: 14.3%
- growth inhibition [4]: -5.95%
- growth inhibition [5]: 15.4%
- growth inhibition [6]: 1.25%

Structure (SMILES): COc1ccc2nc3cc(Cl)ccc3c(NCCNCC(C)(C)O)c2c1
- growth inhibition [1]: 23.4%
- growth inhibition [2]: 15.8%
- growth inhibition [3]: 18.5%
- growth inhibition [4]: 63.8%
- growth inhibition [5]: 27.1%
- growth inhibition [6]: 22.1%

Structure (SMILES): CCOC(=O)C(Cc1cccc2ccccc12)(NC(C)=O)C(=O)OCC
- growth inhibition [1]: -7.5%
- growth inhibition [2]: -4.55%
- growth inhibition [3]: -5.95%
- growth inhibition [4]: -31.9%
- growth inhibition [5]: 16.5%
- growth inhibition [6]: -14.8%

Structure (SMILES): CC(=Nc1ccc(C)cc1N)c1c(O)cc(C)oc1=O
- growth inhibition [1]: -8.75%
- growth inhibition [2]: -7.5%
- growth inhibition [3]: -11.4%
- growth inhibition [4]: -32.6%
- growth inhibition [5]: 1.3%
- growth inhibition [6]: -5.85%

Structure (SMILES): CC(COc1ccccc1)OC=O (stereo not drawn)
- growth inhibition [1]: 10.6%
- growth inhibition [2]: -2.65%
- growth inhibition [3]: 8.2%
- growth inhibition [4]: -24.4%
- growth inhibition [5]: -13.8%
- growth inhibition [6]: 8.65%

Structure (SMILES): Nn1c(C23CC4CC(CC(C4)C2)C3)n[nH]c1=S
- growth inhibition [1]: 4.35%
- growth inhibition [2]: 5.65%
- growth inhibition [3]: 36.1%
- growth inhibition [4]: -6.85%
- growth inhibition [5]: 16.6%
- growth inhibition [6]: 28.1%

Structure (SMILES): COc1ccc(Cc2nc3c([nH]2)c(=O)n(C)c(=O)n3C)cc1
- growth inhibition [1]: -0.05%
- growth inhibition [2]: -14.1%
- growth inhibition [3]: 0.05%
- growth inhibition [4]: -50.8%
- growth inhibition [5]: 1.2%
- growth inhibition [6]: 1.2%

Structure (SMILES): COC1=CC(=O)c2nc3ccccc3c3ccnc1c23
- growth inhibition [1]: 87% (active)
- growth inhibition [2]: 76.1% (active)
- growth inhibition [3]: 83.2% (active)
- growth inhibition [4]: 51.2%
- growth inhibition [5]: 87.3% (active)
- growth inhibition [6]: 87.2% (active)

Structure (SMILES): Cc1cccc(/C=C(\C#N)C(=O)c2ccccc2)c1
- growth inhibition [1]: -10.6%
- growth inhibition [2]: 15.3%
- growth inhibition [3]: -13.6%
- growth inhibition [4]: 5.75%
- growth inhibition [5]: -5.25%
- growth inhibition [6]: 21.2%

Structure (SMILES): NC(=O)C1C2CC3C(C2O)C31C(N)=O (stereo not drawn)
- growth inhibition [1]: -13.1%
- growth inhibition [2]: -4%
- growth inhibition [3]: -14%
- growth inhibition [4]: -30.1%
- growth inhibition [5]: -12.9%
- growth inhibition [6]: -28.7%

Structure (SMILES): O=c1c2ccccc2nc(-c2ccccc2)n1NC(=S)Nc1cccc(Cl)c1
- growth inhibition [1]: 7.45%
- growth inhibition [2]: -27.1%
- growth inhibition [3]: 3.65%
- growth inhibition [4]: -71.7%
- growth inhibition [5]: 28.7%
- growth inhibition [6]: 0.55%

Structure (SMILES): Cc1cc2c(=O)cc(-c3ccccc3)oc2c(C(N)=O)c1C
- growth inhibition [1]: 15.3%
- growth inhibition [2]: 19.9%
- growth inhibition [3]: 27.5%
- growth inhibition [4]: -2.95%
- growth inhibition [5]: 14.8%
- growth inhibition [6]: 1.55%

Structure (SMILES): CC1(C)COC(C)(Cc2ccccc2)OC1
- growth inhibition [1]: -5.9%
- growth inhibition [2]: 3.55%
- growth inhibition [3]: -15.7%
- growth inhibition [4]: -65.3%
- growth inhibition [5]: -22.1%
- growth inhibition [6]: -11.7%

Structure (SMILES): Nc1nc2c(ccc3ccccc32)[nH]1
- growth inhibition [1]: -19.8%
- growth inhibition [2]: 6.8%
- growth inhibition [3]: 8.4%
- growth inhibition [4]: 6.5%
- growth inhibition [5]: 10.3%
- growth inhibition [6]: 21.6%

Structure (SMILES): COc1cc(OC)c(C(=O)c2ccccc2N)c(OC)c1
- growth inhibition [1]: -3.2%
- growth inhibition [2]: -0.35%
- growth inhibition [3]: -1.5%
- growth inhibition [4]: 6.55%
- growth inhibition [5]: -8.45%
- growth inhibition [6]: 9.4%

Structure (SMILES): CCOC1(COP(=O)(OCc2ccccc2)OCc2ccccc2)COC(COP(=O)(OCc2ccccc2)OCc2ccccc2)(OCC)CO1 (stereo not drawn)
- growth inhibition [1]: -30.1%
- growth inhibition [2]: -25.6%
- growth inhibition [3]: -16.2%
- growth inhibition [4]: 2.2%
- growth inhibition [5]: -3.75%
- growth inhibition [6]: -22.8%

Structure (SMILES): CSCCC(NC(=O)c1c(Cl)ccc(Cl)c1Cl)C(=O)O (stereo not drawn)
- growth inhibition [1]: -8.45%
- growth inhibition [2]: -0.75%
- growth inhibition [3]: 18.6%
- growth inhibition [4]: -18.6%
- growth inhibition [5]: 0.6%
- growth inhibition [6]: -16.4%

Structure (SMILES): CCCCN(c1ccccn1)S(=O)(=O)c1ccccc1
- growth inhibition [1]: -2.3%
- growth inhibition [2]: 19.8%
- growth inhibition [3]: 19.3%
- growth inhibition [4]: 7.6%
- growth inhibition [5]: -3.55%
- growth inhibition [6]: 5.75%

Structure (SMILES): COc1ccccc1/C=C1/C(=O)ON=C1C
- growth inhibition [1]: 0.05%
- growth inhibition [2]: -21.1%
- growth inhibition [3]: -11.9%
- growth inhibition [4]: 9.6%
- growth inhibition [5]: -17.1%
- growth inhibition [6]: -18.5%

Structure (SMILES): Cc1csc(=S)n1C
- growth inhibition [1]: -15.2%
- growth inhibition [2]: -3.2%
- growth inhibition [3]: -17.6%
- growth inhibition [4]: -5.8%
- growth inhibition [5]: -12%
- growth inhibition [6]: 0.4%

Structure (SMILES): CCc1c(C)c2n(c1C)C(=O)C=C2N(CC)CC
- growth inhibition [1]: -11.2%
- growth inhibition [2]: -18.1%
- growth inhibition [3]: -38.1%
- growth inhibition [4]: -6.45%
- growth inhibition [5]: -2%
- growth inhibition [6]: -20.6%

Structure (SMILES): CCC(C(N)=O)C(N)=O
- growth inhibition [1]: -20.1%
- growth inhibition [2]: -27.9%
- growth inhibition [3]: -34.5%
- growth inhibition [4]: 15.8%
- growth inhibition [5]: -1.3%
- growth inhibition [6]: -6.1%

Structure (SMILES): O=c1c(C(=Nc2ccccc2)c2ccccc2)c[nH]n1-c1ccccc1
- growth inhibition [1]: -10.5%
- growth inhibition [2]: 6.9%
- growth inhibition [3]: -6%
- growth inhibition [4]: 17.6%
- growth inhibition [5]: -15.6%
- growth inhibition [6]: -12.1%

Structure (SMILES): N#C/C(=C/c1cccc2ccccc12)C(=O)c1ccccc1
- growth inhibition [1]: 36.9%
- growth inhibition [2]: -2.75%
- growth inhibition [3]: 3.6%
- growth inhibition [4]: 26.9%
- growth inhibition [5]: -3.75%
- growth inhibition [6]: -5.5%
